Compound activity from PubChem.
Platelet DG rel – inhibitors of platelet dense granule secretion, primary screen, cell-based, MLPCN, human platelets; human platelet-rich plasma, SFLLRN dense granule ATP release, luminescence; inhibition, %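 (compounds screened at 7.5 µM in platelet-rich plasma)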; 300,000 tested, 0.22% active; AID 1663, 2009;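 active = mean replicate score, as percent of positive control, at or above 50; inconclusive = mean below 50 but at least one replicate at or above 50; inactive = mean and every replicate below 50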
AHR activator – AHR activators, primary screen, cell-based, luminescence, luciferase reporter, human. AHR-responsive luciferase reporter cells. Aryl hydrocarbon receptor (Homo sapiens), P35869. activation, % at 5 µM. 320,000 tested, 2.5% active; in the data active = activation above about 47%
Target sequence (P35869 whole entry, looked up): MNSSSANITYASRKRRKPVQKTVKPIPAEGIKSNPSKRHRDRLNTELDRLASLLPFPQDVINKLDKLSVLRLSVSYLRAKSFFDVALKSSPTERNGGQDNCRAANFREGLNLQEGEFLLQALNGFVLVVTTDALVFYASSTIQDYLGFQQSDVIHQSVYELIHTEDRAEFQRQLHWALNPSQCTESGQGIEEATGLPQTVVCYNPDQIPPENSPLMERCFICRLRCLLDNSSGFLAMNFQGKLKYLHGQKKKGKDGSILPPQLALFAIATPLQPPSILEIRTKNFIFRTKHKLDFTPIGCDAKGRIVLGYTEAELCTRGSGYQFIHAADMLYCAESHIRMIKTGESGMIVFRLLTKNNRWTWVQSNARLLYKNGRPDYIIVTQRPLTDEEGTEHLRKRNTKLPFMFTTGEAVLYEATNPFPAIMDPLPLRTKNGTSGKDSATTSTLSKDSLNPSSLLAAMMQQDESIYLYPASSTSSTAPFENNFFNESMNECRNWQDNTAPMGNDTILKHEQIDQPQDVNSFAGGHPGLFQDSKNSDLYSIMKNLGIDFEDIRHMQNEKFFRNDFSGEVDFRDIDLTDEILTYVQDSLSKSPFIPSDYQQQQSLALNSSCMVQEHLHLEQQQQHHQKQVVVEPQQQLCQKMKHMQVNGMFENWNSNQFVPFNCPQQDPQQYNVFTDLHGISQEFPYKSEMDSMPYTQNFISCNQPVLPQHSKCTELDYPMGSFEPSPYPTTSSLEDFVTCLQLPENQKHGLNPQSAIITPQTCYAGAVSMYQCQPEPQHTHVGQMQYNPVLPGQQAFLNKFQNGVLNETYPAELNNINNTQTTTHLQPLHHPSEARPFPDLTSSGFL
PolyA inhibitor – polyadenylation inhibitors in yeast reporter cells, primary screen, luminescence, S. cerevisiae; 300,000 tested, 0.02% active; activity score, % at 12 µM; S. cerevisiae SKY197-pL101 polyadenylation reporter, beta-gal luminescence; efflux-impaired pdr1/pdr3 knockout yeast; score 100 = 6 SD above DMSO;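 active = lowest replicate activity score at least 50, where 100 means six control SD above control mean; inconclusive = lowest score under 50 but half or more replicates reach 50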;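 also: yeast exposed to compound for 9 h at 30 °C; higher score means more reporter readthrough which indicates perturbed polyadenylation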
pCIP destab – p/CIP-EGFP fusion destabilizers, primary screen, fluorescence, F442A cells; decrease of EGFP signal, % at 10 µM; 290,000 tested, 0.01% active; 16 h;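 active = EGFP signal decrease of at least 30% at 10 µM or well 3 SD below plate mean, unless failing retest; inactive = the rest, including hits failing retest or dose response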
HIF activator – HIF pathway transcriptional activators, primary screen, cell-based, U2OS HRE-luciferase, luminescence. 300,000 tested, 0.32% active. activation, % at 7.5 µM (by protocol). AID 1910, 2009. U2OS HRE-luciferase reporter; normalized: DMSO 0%, desferrioxamine 100%;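 active = mean activation of at least 10% of the iron chelator positive control signal, with at least half of replicates also reaching 10%; inconclusive = mean and replicate majority disagree about reaching 10%; inactive = mean and most replicates under 10%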
Numbers stand for hits; 0 = inactive; ? = inconclusive; - = not tested or not shown. A selection: hits, their analogues and other compounds. The true share with any hit is near 2.8%.

SMILES | Platelet DG rel | AHR activator | PolyA inhibitor | pCIP destab | HIF activator
O=C(COC(=O)c1ccc2c(=O)n3c(nc2c1)CCC3)NC1CCS(=O)(=O)C1 (centres undefined) | 0 | 0 | ? | 0 | 0
NNC(=O)c1nc(Cl)c(Cl)c(N)c1Cl | 0 | 77 | 0 | 0 | 0
Cc1nc(Nc2cccc(Cl)c2)c2oc3ccccc3c2n1 | 0 | 0 | 0 | 0 | 0
O=C1c2ccccc2C(=O)N1OCc1cccc(Cl)c1 | 0 | 0 | 0 | 0 | 0
O=c1c2ccccc2cnn1Cc1nnc(-c2cccs2)o1 | 0 | 0 | 0 | 0 | 0
CC(=O)c1c(C)[nH]c(C(=O)Nc2cccc(C)c2C)c1C | 0 | 55 | 0 | 0 | 0
COC(=O)c1cc(OC)c(OC)cc1NCC(=O)Nc1ccc(C)cc1 | 0 | 0 | 0 | 0 | -
CCn1c(NCc2ccc3c(c2)OCO3)nc2ccccc21 | 0 | 69 | 0 | 0 | 0
CC[n+]1ccc(C(=O)NCc2ccccc2)cc1 | 0 | 0 | 0 | 0 | 0
Cc1ccc(Nc2cc(C)nn2-c2nc(C)cc(=O)[nH]2)cc1 | 0 | 0 | 0 | 0 | 216
CC1(C)CC(N2CCC(=O)N(C3CC(C)(C)NC(C)(C)C3)C2)CC(C)(C)N1 | 0 | 0 | 0 | 0 | 0
Cc1ccc(S(=O)(=O)N2CCCN(C(=O)c3cc4ccccc4[nH]3)CC2)cc1 | 0 | 62 | 0 | 0 | 0
CC(=O)NC12CC3CC(C1)CC(C(=O)N1CCN(S(=O)(=O)c4cccc(C(F)(F)F)c4)CC1)(C3)C2 | 0 | 0 | 0 | - | 0
NC(=S)NN=Cc1ccc(-c2ccc(S(=O)(=O)Nc3ncccn3)cc2)o1 | - | 0 | - | - | -
CC(=O)c1c(C)[nH]c(C(=O)Nc2ccccn2)c1C | 0 | 71 | 0 | 0 | 0
Cc1cc(C(=O)NCCCn2ccnc2)sc1-c1ccccc1 | 0 | 70 | 0 | 0 | 0
CCn1nc(C)c(/C=N\NC(=O)c2ccc3c(c2)OCO3)c1C | 0 | 73 | 0 | 0 | 0
O=C(Nc1cccnc1)Nc1ccc(Cl)cc1Cl | 0 | 48 | 0 | 0 | 0
Cc1cccc(/C=N\Nc2cn[nH]c(=O)c2Cl)c1 | 0 | 0 | 0 | 0 | 0
O=C(NCCc1ccccc1Cl)C1CCC(=O)N(C2CCCCCC2)C1 (centres undefined) | 0 | 0 | 0 | 0 | 0
CCCc1sc(N/N=C/c2ccccn2)nc1-c1ccc(Br)cc1 | 0 | 0 | 0 | 0 | 25
CCCCc1nnc(NC(=O)C(=O)OCC)s1 | 0 | 0 | 0 | 0 | 0
COc1ccccc1CNC(=O)c1cccc(NC(=O)c2ccccc2)c1 | 0 | 0 | 0 | 0 | 25.7
Cc1ccc(-c2cc(C(=O)Nc3nccs3)c3ccccc3n2)o1 | 0 | 55 | 0 | 0 | 0
O=C(CCCN1C(=O)c2cccc3cccc(c23)C1=O)NC1CCS(=O)(=O)C1 (centres undefined) | 0 | 0 | 0 | 0 | 0
SMILES | Platelet DG rel | AHR activator | PolyA inhibitor | pCIP destab | HIF activator
CCOc1ccc2nc(NC(=O)c3ccc(C)o3)sc2c1 | 61 | 0 | 0 | - | 0
N#C/C(=C\c1ccc[nH]1)C(=O)Nc1ccccc1F | - | - | - | 0 | -
O=C(Nc1cccc(S(=O)(=O)N2CCCCCC2)c1)C1CCN(C(=O)c2ccc(F)cc2)CC1 | 0 | 0 | 0 | - | 0
O=C(Nc1ccc(Cl)cc1)c1cncs1 | 0 | 68 | 0 | 0 | 0
Cc1ccc2nc(-c3ccc(SCC(=O)N4CCc5ccccc54)nc3)[nH]c2c1 | 0 | 59 | 0 | 0 | 0
Cc1c(C(=O)Nc2nccs2)oc2c(Cl)cccc12 | 0 | 55 | 0 | - | 0
Brc1ccc(CSc2ccc3nnc(-c4cccnc4)n3n2)cc1 | 0 | 0 | 0 | 0 | 0
CCn1c(=N)n(CC(=O)c2ccc(OC)cc2)c2ccccc21 | 0 | 66 | 0 | 0 | 0
O=C(/C=C\Nc1ccc2c(c1)OCO2)c1ccccn1 | 58 | 0 | 0 | 0 | 0
CN(C)c1ccc(NC(=O)c2cccc(C(=O)Nc3ccc(N(C)C)cc3)n2)cc1 | 0 | 68 | 0 | 0 | -
COc1ccc(/C=N/OCC(=O)OCC(=O)N(C)c2ccccc2)cc1 | 0 | 0 | 0 | - | 0
N=c1n(CCN2CCCCC2)c2ccccc2n1CC(=O)c1ccc(Cl)c(Cl)c1 | 0 | 111 | 0 | 0 | 0
COc1cc(NC(=O)c2cnc(N)s2)cc(C(=O)Nc2cccc(C(F)(F)F)c2)c1 | 0 | 0 | 0 | 0 | 0
COc1ccc(S(=O)(=O)N(C)c2ccc(C(=O)Nc3ccccc3C(=O)N3CCOCC3)cc2)cc1OC | 0 | 0 | 0 | 0 | 0
O=C1c2ccccc2C(=O)N1CCCCN(C(=O)c1cc([N+](=O)[O-])cc([N+](=O)[O-])c1)c1ccc(Cl)cc1 | 0 | 0 | 0 | 0 | 0
